Screens from PubChem BioAssay.
PrPC surface inh – reduces human prion protein on the cell surface. inhibition, % at 13.8 µM. 370,000 compounds, 0.43% hits. cell surface PrPC, TR-FRET read-out. AID 720596. P04156; in the data active = inhibition above about 24%
GDH-TPI inh – counter-screen for M. tuberculosis FBA inhibitors: GDH-TPI coupled enzymes. GDH-TPI coupled enzyme counterscreen, NADH absorbance. inhibition, % at 4.8 µM. 360,000 compounds, 1.2% hits. AID 588335; in the data active = inhibition above about 30%
BJeLR lethal – BJeLR cell viability loss; BJeLR (HRASV12) viability, CellTiter-Glo ATP luminescence, 48 h; inhibition, % (test concentration not listed); 300,000 compounds, 0.17% hits; AID 1554; in the data active = inhibition above about 50%
RecA splice inh – inhibitors of M. tuberculosis RecA intein splicing; cell-free RecA intein splicing, fluorescence; inhibition, % (test concentration not listed); 290,000 compounds, 0.75% hits; in the data active = inhibition above about 30%
Target sequence (P9WHJ3 whole entry, looked up, canonical isoform): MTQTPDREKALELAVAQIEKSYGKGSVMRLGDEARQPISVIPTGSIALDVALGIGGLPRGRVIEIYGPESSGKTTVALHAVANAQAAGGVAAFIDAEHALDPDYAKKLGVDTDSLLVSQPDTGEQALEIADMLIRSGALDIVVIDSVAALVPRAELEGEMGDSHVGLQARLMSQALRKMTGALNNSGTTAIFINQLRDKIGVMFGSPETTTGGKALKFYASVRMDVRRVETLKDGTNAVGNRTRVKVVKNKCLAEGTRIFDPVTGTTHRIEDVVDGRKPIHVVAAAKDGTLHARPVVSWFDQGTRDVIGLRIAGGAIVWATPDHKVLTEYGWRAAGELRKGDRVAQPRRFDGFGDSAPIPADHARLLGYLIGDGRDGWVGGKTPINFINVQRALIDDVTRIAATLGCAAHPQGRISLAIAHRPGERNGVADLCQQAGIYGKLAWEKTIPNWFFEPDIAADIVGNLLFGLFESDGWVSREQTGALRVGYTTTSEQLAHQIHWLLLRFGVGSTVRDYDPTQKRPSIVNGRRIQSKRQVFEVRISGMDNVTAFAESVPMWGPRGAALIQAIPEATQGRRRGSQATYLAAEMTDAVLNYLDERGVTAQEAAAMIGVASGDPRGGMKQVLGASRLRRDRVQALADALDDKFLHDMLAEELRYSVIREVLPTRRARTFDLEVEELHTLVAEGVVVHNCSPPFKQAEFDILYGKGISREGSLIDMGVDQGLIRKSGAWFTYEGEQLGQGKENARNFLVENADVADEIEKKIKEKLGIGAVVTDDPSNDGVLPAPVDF
Mtb FBA inh – inhibitors of M. tuberculosis fructose-bisphosphate aldolase | P9WQA3 | purified M. tuberculosis FBA, fluorescence read-out | inhibition, % at 1 µM | 360,000 compounds, 2.3% hits | AID 588726; in the data active = inhibition above about 27%
Numbers stand for hits; n = inactive; x = no result shown; + = active, no number. The list is not random: actives were taken first. Their share in the collection is about 4.2%.

SMILES	PrPC surface inh	GDH-TPI inh	BJeLR lethal	RecA splice inh	Mtb FBA inh
O=C(Cc1c[nH]c2ccccc12)Nc1ccc(Nc2ccncc2)cc1	n	x	x	x	x
O=C(NCc1ccc(C(=O)NC2CCCC2)cc1)c1cccc(Br)c1	n	x	x	x	x
COc1cc(C=C2C(=O)NC(=O)NC2=O)ccc1O	n	32	n	n	n
COc1ccc(S(=O)(=O)c2cnc3ccccc3n2)cc1	n	n	n	35	n
CCN1CCN(S(=O)(=O)c2cc(OCC(=O)NC3CCCCC3)c(C)cc2Cl)CC1	n	52	n	n	n
CC12CCC3c4ccc(OCCCO)c([N+](=O)[O-])c4CCC3C1CCC2=O (centres undefined)	n	x	x	x	x
Cc1nc2sc(-c3ccccc3)cc2c(=O)n1N	n	47	n	n	n
CCOc1ccc(-n2c(SCc3nc4ccccc4[nH]3)nnc2-c2cccc(Cl)c2)cc1	n	x	x	x	x
O=c1[nH]c2cc(Br)c(Br)nc2[nH]1	n	x	x	x	x
c1ccc(-c2ncc3ccccn23)cc1	n	n	n	n	n
CN1CC2(Cc3c1ccc1ccccc31)C(=O)OC(C)(C)OC2=O	n	n	n	n	+
O=[N+]([O-])c1ccc(-c2ccc(/C=N/c3c(-c4ccco4)nc4ccccn34)o2)cc1	n	49	n	n	n
CCOC(=O)C(=CNc1cc(C(F)(F)F)ccc1N1CCOCC1)C(=O)OCC	n	32	n	n	n
Clc1cc2nc3ccccn3c2cc1Cl	n	n	n	n	140
CCN(CC)Cc1c(O)ccc2c(-c3ccccc3)cc(=O)oc12	n	n	n	n	n
Cc1c(C)c2cc(Cl)c(O)c(CN3CCN(C)CC3)c2oc1=O	n	n	n	x	+
O=C(O)CCNC(=O)/C(=C\C=C\c1ccccc1)NC(=O)c1ccccc1	n	53	n	n	n
COC(=O)c1cc(-c2ccc(-c3ccccc3)c(F)c2)c(=O)n2c1CCC2	n	x	x	x	x
COc1ccc(C)cc1NC(=O)CSc1nnc(-c2n[nH]c3c2CCC3)n1N	n	x	x	x	x
CCOC(=O)Cc1csc(NC(=O)c2cnc3sc(C)cn3c2=O)n1	n	54	n	n	n
CCNC(=O)N1CCN(c2ccc(N3CCN(Cc4ccccc4)[C@H](C)C3)c(C)c2)[C@H](C)C1	n	x	x	x	x
Nc1nccnc1C(=O)OCC(=O)NNC(=O)c1ccccc1	n	n	n	n	160
CCN(c1ccccc1)S(=O)(=O)c1cc(C(=O)OCC(=O)c2c(N)n(C)c(=O)n(C)c2=O)ccc1C	n	n	x	x	n
Cc1cc(C(=O)Nc2nc(C)c(C(=O)N(C)C)s2)ccc1[N+](=O)[O-]	n	n	n	n	n
CC1CCCCC1NC(=O)NC(=O)COC(=O)c1cncc(Br)c1 (centres undefined)	n	n	x	x	n
SMILES	PrPC surface inh	GDH-TPI inh	BJeLR lethal	RecA splice inh	Mtb FBA inh
CCOC(=O)c1cnc2oc3ccccc3n2c1=O	n	n	n	n	n
O=C(NCc1ccco1)/C(=C/C=C/c1ccccc1)NC(=O)c1ccco1	n	n	n	n	n
COc1ccc2oc(C(=O)Nc3nc4ccccc4[nH]3)c(C)c2c1	n	44	n	n	n
CCOc1cc(/C=N/NC(=O)c2ccc3c(c2)OCCO3)cc(Br)c1O	n	41	n	n	n
Cc1cccc2c(N=NC(=O)C(C)n3cnc4ccccc4c3=O)c(O)[nH]c12 (centres undefined)	n	35	n	n	n
COc1ccc(C=O)cc1CSc1ccccn1	n	n	n	n	n
CCCn1c(-c2ccc[nH]c2=O)nc2cc(C)c(C)cc21	n	n	n	n	115
N#C/C(=C\c1cccs1)C(=O)NCc1ccccc1	n	n	n	n	n
COc1cc2c3cc1Oc1c(OC)c(OC)cc4c1[C@H](Cc1ccc(cc1)Oc1cc(ccc1O)C[C@H]3N(C)CC2)N(C)CC4	n	n	x	x	n
CC(=C\C(=O)O)/C(=C\c1cccc2ccccc12)C(=O)O	n	31	n	n	n
O=C(N/N=C/c1ccc[nH]1)c1ccc(Cl)cc1	n	39	n	n	n
CC(=O)c1cc2ccc(O)cc2oc1=O	n	n	n	n	+
NC(=O)CSc1nc2sc(-c3ccccc3)cc2c(=O)n1N	n	35	n	n	n
Cc1cc(=O)oc2cc(OC(=O)CCCCCN3C(=O)c4ccccc4C3=O)ccc12	n	n	n	n	153
C[C@@H]1CCCCO[C@@H](CN(C)C(=O)NC2CCCCC2)[C@@H](C)CN([C@H](C)CO)C(=O)c2cc(N(C)C)ccc2O1	n	x	x	x	x
C=CCn1c(=N)c(C(=O)NCCCOC)cc2c(=O)n3cc(C)ccc3nc21	n	n	n	n	+
CCCCS/C(N)=N/N=C/c1cc(C)ccc1O	n	41	n	n	n
COc1ccc(CC2S/C(=N/N=C/c3ccccc3O)NC2=O)cc1 (centres undefined)	n	37	n	n	n
CCCn1c(O)c(N=NC(=O)CNC(=O)c2cccnc2)c2ccccc21	n	n	n	n	n
COc1ccc(-c2c(C)c3ccc(OCC(C)=O)cc3oc2=O)cc1	x	x	n	n	x
Clc1ccc([C@H]2OC[C@@]3(CNCc4ccccc4)CS[C@H](c4ccc(Cl)cc4)N23)cc1	n	x	x	x	x
CCCCCCCCN1CN2Cc3cc(F)ccc3C2CS1(=O)=O (centres undefined)	n	x	x	x	x
O=C(COc1ccc2c3c(c(=O)oc2c1)CCC3)N1CCCCC1	n	n	n	n	n
CC1CCC2(CC1)CCC2NCc1ccc(Br)cc1 (centres undefined)	n	x	x	x	x
C#CCNC(=O)C[C@H]1C[C@@]2(C(=O)OC)C(=C[C@H](COCc3ccccc3)O[C@@H]2C)N(Cc2ccccc2)C1=O	n	x	x	x	x
SMILES	PrPC surface inh	GDH-TPI inh	BJeLR lethal	RecA splice inh	Mtb FBA inh
CCS(=O)(=O)C1=NN2C(=N)/C(=C\c3ccc(OS(=O)(=O)c4ccccc4)c(OC)c3)C(=O)N=C2S1	x	x	n	n	x
CCOc1cc(C(c2c(C)[nH][nH]c2=O)c2c(C)[nH][nH]c2=O)ccc1OS(=O)(=O)c1ccccc1	n	n	n	97	n
COc1cc(/C=N/NC(=O)C(Cc2c[nH]c3ccccc23)NC(=O)OCC(C)C)cc([N+](=O)[O-])c1OCc1ccccc1 (centres undefined)	n	n	n	n	n
Cc1ccc(NC(=O)CSCC(=O)OCc2cc(=O)oc3cc(O)ccc23)c(C)c1	n	n	n	n	119
O=C1CC(N2CCN(c3ccc(C(=O)c4ccc(F)cc4)cc3)CC2)C(=O)N1 (centres undefined)	n	48	n	n	n
CCN(CC)C(=O)Cn1nc(Cc2ccncc2)c2ccccc2c1=O	n	x	x	x	x
CCCC1=[N+](CC(=O)c2ccccc2)CCn2c(C)ccc21	n	35	n	x	n
CC(=O)Cc1nsc(NC(=O)c2ccc(-c3ccccc3Cl)o2)n1	n	33	n	n	n
